Data published in PubChem BioAssay (EPA / NIEHS).
The source made the active and inactive calls. Rule for the calls: active = hit-call score of the fitted dose curve at least 0.9, where 1 is the maximum; inconclusive = response in the unintended direction; inactive = score below 0.9.

These molecules were tested on rat CYP2C6, gene 293989 (assay: NVS_ADME_rCYP2C6: NovaScreen (NVS) CYP450-related Enzyme Activity (ADME) Assay for rat CYP2C6 (AID 2283120)).
Experimental: NVS_ADME_rCYP2C6 is a biochemical, single-readout assay that uses extracted gene-proteins in a cell-free assay. Measurements were taken 1 hour after chemical dosing in a 96-well plate.NVS_ADME_rCYP2C6 is one of one assay component(s) measured or calculated from the NVS_ADME_rCYP2C6 assay. It is designed to make measurements of enzyme activity, a form of enzyme reporter, as detected with fluorescence intensity signals by Fluorescence technology.Data from the assay component NVS_ADME_rCYP2C6 was analyzed into 1 assay endpoint. This assay endpoint, NVS_ADME_rCYP2C6, was analyzed in the positive analysis fitting direction relative to Acetonitrile as the negative control and baseline of activity. Using a type of enzyme reporter, loss-of-signal activity can be used to understand changes in the enzymatic activity as they relate to the gene Cyp2c6v1. Furthermore, this assay endpoint can be referred to as a primary readout, because this assay has produced multiple assay endpoints where this one serves a enzymatic activity function. To generalize the intended target to other relatable targets, this assay endpoint is annotated to the cyp intended target family, where the subfamily is xenobiotic metabolism.
Binding assays used specific radioligands (tritiated, iodinated) with non-radioactive competitive displacement ligands in agonist or antagonist protocols (as indicated) and various reference compounds and inhibitors to titrate specific binding to receptors and transporters. Most enzyme assays (CYPs, kinases, phosphatases, proteases, HDACs) used recombinant protein and specific substrates (fluorescence mostly, some colorimetric and radioactive) and inhibitors, followed by a biochemical separation of substrate and product. All assays for the biochemical HTS were initially run in duplicate at a single concentration (10 uM for CYP450 assays and 25 uM for all others). Assay-chemical combinations meeting a pre-defined threshold (e.g., 30% inhibition and other criteria defined below) were then run in singleton concentration-response format with maximum concentration of 20 uM for CYPs and 50 uM for all others. Each assay was run with positive and negative controls, and concurrent controls on every plate. The follow-up (secondary) screen tested active chemical-pairs in concentration series, as well as a few additional assays not tested in the primary screen, some selected negative inactives, and several cases re-run in the concentration series for confirmatory purposes.
In the case of `CCCC1COC(Cn2cncn2)(c2ccc(Cl)cc2Cl)O1` (stereo unspecified), the AC50 is reported as 2450 nM (active).
In the case of `CO/C=C(/C(=O)OC)c1ccccc1Oc1cc(Oc2ccccc2C#N)ncn1`, the AC50 is reported as 2120 nM (active).
For `N#CC(CCc1ccc(Cl)cc1)(Cn1cncn1)c1ccccc1` (stereo unspecified), the AC50 was 1440 nM (active).
For `CCOC(=O)CC(SP(=S)(OC)OC)C(=O)OCC` (stereo unspecified), the AC50 was 50.1 nM (active).
For `CCOP(=S)(OCC)SCn1c(=O)oc2cc(Cl)ccc21`, the AC50 was 336 nM (active).
For `CN(C)C(=S)SSC(=S)N(C)C`, the AC50 was 1280 nM (active).
With `CC1COC(Cn2cncn2)(c2ccc(Oc3ccc(Cl)cc3)cc2Cl)O1` (stereo unspecified) the AC50 was 1560 nM (active).
For `CCCN(CCC)c1c([N+](=O)[O-])cc(S(N)(=O)=O)cc1[N+](=O)[O-]`, the AC50 was 7630 nM (active).
With `CS/C(C)=N/OC(=O)N(C)SN(C)C(=O)O/N=C(\C)SC` the AC50 was 3630 nM (active).
For `OC(c1ccc(Cl)cc1)(c1cncnc1)c1ccccc1Cl` (stereo unspecified), the AC50 was 1390 nM (active).
In the case of `COc1ccc(C(c2ccc(OC)cc2)C(Cl)(Cl)Cl)cc1`, the AC50 is reported as 9600 nM (active).
